{
  "source": "PubChem BioAssay (NCI)",
  "note": "About 83,000 compounds went through this panel and 20% of them were active in at least one assay; those are over-represented in the sample as a whole.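 The test compound was applied at a single concentration to cells in 96-well plates for 48 hours, and percent growth was recorded.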 Values without a mark were called inactive. Calls of active or inactive are those of the source. Rule for the calls: active = growth percent below 10; inactive = the rest.",
  "data": [
    {"tested_on": "RXF 393 renal", "test": "NCI-60 one-dose screen, 48 h (100 = growth as untreated, 0 = no growth, -100 = all killed)", "conditions": "10 µM unless noted", "values": [
      {"smiles": "CCCCCSB(SCCCCC)c1ccccc1", "growth": "109%"},
      {"smiles": "c1ccc(CNc2ccc3nc(CCC4CCCCC4)[nH]c3c2)cc1", "growth": "66.5%"},
      {"smiles": "S=c1ssnc1-c1cccs1", "growth": "116%"},
      {"smiles": "O=C(/C=C/c1ccc(Br)cc1)c1ccc(-n2cc(CN3CCN(c4cc5c(cc4F)c(=O)c(C(=O)O)cn5C4CC4)CC3)nn2)cc1", "growth": "88.4%"},
      {"smiles": "COc1ccc(Cc2cnc(NC(=O)c3sc4ccccc4c3Cl)s2)cc1", "growth": "1.01% (active)"},
      {"smiles": "N#C/C(=C\\c1ccc(Cl)cc1Cl)C(=O)Nc1ncc(Cc2ccc(Cl)c(Cl)c2)s1", "growth": "113%"},
      {"smiles": "N#Cc1c(-c2cccc([N+](=O)[O-])c2)cc(-c2ccc(Nc3nc(Nc4ccc(F)cc4)nc(Nc4ccc(F)cc4)n3)cc2)nc1N", "growth": "-10.3% (active)"},
      {"smiles": "O=C(CCCCCCN1CC(=O)N2[C@@H](c3ccc(Cl)cc3)c3[nH]c4ccccc4c3C[C@H]2C1=O)NO", "growth": "72.7%"},
      {"smiles": "CCCCCCCCn1ccc2cc(NC(=O)Cn3cc(CN4CCC(C)CC4)nn3)ccc21", "growth": "24.8%"},
      {"smiles": "CCCC(O)Cn1ncc(C(=O)OCC)c1NC(=O)NCc1cccc(F)c1", "note": "(stereo unspecified)", "growth": "120%"},
      {"smiles": "COc1cc2c3c(c1O)-c1ccccc1[C@@H]1OC(=O)N(CC2)[C@H]31", "growth": "97.6%"},
      {"smiles": "C/C(=C(/c1ccc(Cl)cc1)c1ccc(OCCCN(C)C)cc1)c1ccc(Cl)cc1", "growth": "77.6%"},
      {"smiles": "Cc1cc(C(=O)Nc2cc(Nc3ncccc3-c3ncnc4nc[nH]c34)ccc2F)cc(C(F)(F)F)c1", "growth": "100%"},
      {"smiles": "CCOC(=O)NN1CC(O)=C(c2nc(-c3ccc(Br)cc3)cs2)C1=N", "growth": "82.9%"},
      {"smiles": "O=C1C(Cl)=C(NCCN2CCOCC2)C(=O)c2ncccc21", "growth": "-27.5% (active)"},
      {"smiles": "O=C(Nc1ccc(F)cc1)Nc1ccccc1CNc1nc(Nc2ccc(OCCN3CCCC3)cc2)ncc1Cl", "growth": "-50% (active)"},
      {"smiles": "C[C@H]1[C@H](C)CC[C@]2(C(=O)O)CC[C@]3(C)C(=CC[C@@H]4[C@@]5(C)C[C@@H](Cc6cn([C@@H]7O[C@H](CO)[C@@H](O)[C@H](O)[C@H]7O)nn6)[C@H](O)C(C)(C)[C@@H]5CC[C@]43C)[C@H]12", "growth": "118%"},
      {"smiles": "COC(=O)c1ccc2c(c1)c1c(C)c3ccncc3c(C)c1n2C", "growth": "17.5%"},
      {"smiles": "COc1cc(C(=O)c2c(-c3ccccc3)oc3c(OC)cccc23)cc(OC)c1O", "growth": "-6.63% (active)"},
      {"smiles": "C=C1C(=O)O[C@H]2[C@H]1CC/C(CNC(=O)c1cc3ccccc3[nH]1)=C\\CC[C@@]1(C)O[C@@H]21", "growth": "-76% (active)"},
      {"smiles": "O=P(O)(O)OCC1OC(n2cnc3c(NCc4ccccc4)ncnc32)C(O)C1O", "note": "(stereo unspecified)", "growth": "-0.932% (active)"},
      {"smiles": "CCN(CC)CCCNCc1cc(-c2ccccc2)nc2cc(Cl)ccc12", "growth": "77.2%"},
      {"smiles": "COc1cc2nc(Nc3cccc(F)c3)nc(Nc3cc(C)[nH]n3)c2cc1OC", "growth": "-88.7% [20 µM] (active)"},
      {"smiles": "CCC/C(=N\\NC(N)=O)C(OC)OC", "growth": "102%"},
      {"smiles": "O=C1c2cc3c(cc2-c2c1c1ccc(Cl)cc1c(=O)n2C[C@H](O)CO)OCO3", "growth": "-66.6% (active)"},
      {"smiles": "CCSC1=CC(=O)c2ccccc2C1=O", "growth": "42.8%"},
      {"smiles": "COc1cc(-c2nc3occn3c2-c2ccnc(NCCCNS(=O)(=O)c3ccccc3)n2)ccc1F", "growth": "48.6%"},
      {"smiles": "COC1=CC(c2ccc[nH]2)=N/C1=C\\c1[nH]c(C)c(CC(=O)OCc2ccccc2)c1C", "growth": "-26.7% (active)"},
      {"smiles": "O=C(CSc1nnc2sc(Nc3cccc(Cl)c3)nn12)c1ccc(F)cc1", "growth": "102%"},
      {"smiles": "COc1ccc(C2=Nc3c(N)ncnc3NC(c3cccc(Nc4ccnc5cc(C(F)(F)F)ccc45)c3)C2)cc1", "note": "(stereo unspecified)", "growth": "41%"},
      {"smiles": "Nc1c(C(=O)Nc2cccc3ncccc23)sc2nc3c(cc12)C(=O)CCC3", "growth": "29.3%"},
      {"smiles": "C#CCn1cnc2c(Nc3cccc(NC(=O)CCl)c3)ncnc21", "growth": "54.6%"},
      {"smiles": "COc1cc2oc(-c3cccc(NC(=O)c4ccc5c(c4)OCO5)c3)cc(=O)c2c(OC)c1OC", "growth": "46.5%"},
      {"smiles": "CCOC(=O)CSc1nc2sc3c(c2c(=O)n1-c1ccc([N+](=O)[O-])cc1)CCCCC3", "growth": "76.8%"},
      {"smiles": "Cn1cc(-c2nn3cc(-c4ccccc4)nc3s2)c2ccccc21", "growth": "89.3%"},
      {"smiles": "C=C1C(=O)O[C@H]2[C@H]1CC/C(COC(=O)NCCCCCCCCNC(=O)OC/C1=C/CC[C@@]3(C)O[C@H]3[C@H]3OC(=O)C(=C)[C@@H]3CC1)=C\\CC[C@@]1(C)O[C@@H]21", "growth": "-83.6% (active)"}
    ]}
  ]
}
